Assay results: PubChem BioAssay AID492964 (The Scripps Research Institute Molecular Screening Center, 2010)
Hit rate of the full screen: of about 1,800 compounds, about 880 (49%) were called active. So high a share suggests a set chosen from earlier hits. The list is a sample of the results. Values without a mark were called inactive. No stated cut-off is given here; in the data, active means inhibition above about 55%; inactive means the rest.

Each molecule was assayed against Orexin/Hypocretin receptor type 1 (Homo sapiens) (UniProt O43613) (assay: OX1R (HCRTR1) antagonists, confirmation, cell-based, HTRF (AID 492964;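 further: CHO cells expressing OX1R stimulated with orexin A at about EC80; 0% = agonist challenge alone and 100% = reference antagonist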)). Details: OX1R-expressing cells, HTRF antagonist assay; at 6.6 µM; hits give high values.
Chain of Orexin/Hypocretin receptor type 1 (Homo sapiens) (O43613 whole entry, looked up): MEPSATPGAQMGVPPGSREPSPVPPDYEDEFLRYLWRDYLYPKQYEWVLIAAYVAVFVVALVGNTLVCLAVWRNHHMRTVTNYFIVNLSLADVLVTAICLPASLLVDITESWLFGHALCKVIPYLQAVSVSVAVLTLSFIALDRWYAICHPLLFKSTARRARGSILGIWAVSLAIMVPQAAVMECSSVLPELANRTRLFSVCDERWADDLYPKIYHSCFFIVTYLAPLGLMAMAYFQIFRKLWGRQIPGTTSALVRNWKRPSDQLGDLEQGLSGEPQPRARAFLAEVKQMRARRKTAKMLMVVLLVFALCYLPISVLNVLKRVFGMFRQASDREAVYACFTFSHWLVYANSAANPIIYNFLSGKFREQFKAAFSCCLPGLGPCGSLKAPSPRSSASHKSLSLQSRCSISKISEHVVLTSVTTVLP

Row | Compound | inhibition
1 | Cc1ccccc1S(=O)(=O)N1[C@@H](c2cccc(Cl)c2)C(C(=O)O)=CC[C@H]1c1ccc(Cl)cc1 | 87.4% (active)
2 | O=C(NCc1ccco1)C1CCCN(S(=O)(=O)c2cccc3nonc23)C1 (stereo unspecified) | 16.2%
3 | O=C(c1ccncc1)c1ccc([N+](=O)[O-])cc1 | 53.2%
4 | O=C(OC1CCOC1=O)c1ccc(-c2nc3ccccc3s2)s1 (stereo unspecified) | 98.5% (active)
5 | CC(C)(C)NC(=O)CN(C(=O)c1csnn1)c1ccccc1-c1ccccc1 | 55.5% (active)
6 | N#C/C(=C1\CCCN1)c1nc(-c2ccccc2)cs1 | 94% (active)
7 | CC(=O)Nc1ccc(Nc2c([N+](=O)[O-])cc(S(C)(=O)=O)cc2[N+](=O)[O-])cc1 | 46.9%
8 | COc1cc(OC)c(NC(=O)c2ccc(Br)o2)cc1Cl | 66.4% (active)
9 | Cc1ccc2c(c1)nnc1nnc(SCC(=O)O)n12 | 63.9% (active)
10 | COc1ccc(N(C)C(=O)CCS(=O)(=O)c2cccc3nsnc23)cc1 | 38.3%
11 | Cc1cccc(NC(=O)Nc2cccc(Oc3c(F)c(F)c(F)c(F)c3F)c2)c1 | 35.4%
12 | COc1ccc(S(=O)(=O)NC(C)c2ccccc2)cc1C(=O)N1CCCCC1 (stereo unspecified) | 72.9% (active)
13 | Cc1oc2c(c1C(=O)N1CCOCC1)C(=O)c1ccccc1C2=O | 78.8% (active)
14 | COc1cccc(N=c2oc3c(C)ncc(CO)c3cc2C(N)=O)c1 | 51.7%
15 | COC(=O)c1sccc1NC(=O)CSc1ccccc1NS(=O)(=O)c1cc(Cl)ccc1Cl | 67.1% (active)
16 | N#Cc1nc(-c2cccc3ccccc23)oc1N | 60.8% (active)
17 | c1ccc(-c2nc(NCc3ccco3)c3ccccc3n2)cc1 | 64% (active)
18 | C=CCn1c(SCC(=O)Nc2nc3ccccc3s2)nnc1-c1ccccc1O | 76.1% (active)
19 | O=C(Oc1ccccc1C(=S)N1CCCCC1)c1cc([N+](=O)[O-])cc([N+](=O)[O-])c1 | 35.2%
20 | COc1ccc(CCNC(=O)/C(C#N)=C2\N=C(NC(=O)c3cccs3)c3ccccc32)cc1 | 19.5%
21 | COc1ccc(N2CC(C(=O)NCCN3C(=O)S/C(=C\c4cccnc4)C3=O)CC2=O)c(OC)c1 (stereo unspecified) | 106% (active)
22 | Cc1cccn2c(=O)c3cc(C#N)c(=NC(=O)c4cccnc4)n(CC4CCCO4)c3nc12 (stereo unspecified) | 44.2%

Row | Compound | inhibition
23 | Cc1ccc([C@@H]2CC=C(C(=O)O)[C@H](c3cccc(Cl)c3)N2S(=O)(=O)c2ccc(C)cc2)cc1 | 82.8% (active)
24 | CN(C(=O)CSc1nnc(-c2n[nH]c3ccccc23)o1)c1ccccc1 | 35%
25 | COc1ccc2sc(-c3ccc(N(C)C)cc3)c(C#CCO)c2c1 | 62.2% (active)
26 | CCOc1ccc(NC(=O)CCS(=O)(=O)c2cccc3nsnc23)cc1 | 31.9%
27 | CSCCC(NC(=O)c1cc([N+](=O)[O-])cc([N+](=O)[O-])c1)c1nc2ccccc2[nH]1 (stereo unspecified) | 46.4%
28 | COc1ccc2[nH]c(=O)c(CNc3ccc(C)c(C)c3)cc2c1 | 31.3%
29 | CC(NC(=O)c1cccc2ccccc12)c1ccc2c(c1)CCCC2 (stereo unspecified) | 64.9% (active)
30 | O=C(Cc1ccccc1)N1CCN(S(=O)(=O)c2ccc([N+](=O)[O-])cc2)CC1 | 61.2% (active)
31 | COc1cccc(/C=N/Nc2cc(C)nc(-c3ccccc3O)n2)c1O | 92.3% (active)
32 | O=C(Nc1cccc2cccnc12)c1cccc(N2C(=O)CCC2=O)c1 | 86.1% (active)
33 | COC(=O)N/N=C/c1c[n+]([O-])c2ccccc2[n+]1[O-] | 69.1% (active)
34 | CC(=O)Oc1ccc(C(C)=O)c2c1OCCO2 | 19.2%
35 | Nc1[nH][nH]c(=O)c1N=Nc1ccc2c(c1)OCO2 | 34.5%
36 | CC(C)(C)NC(=O)Cn1cnc2cc([N+](=O)[O-])ccc2c1=O | 43.3%
37 | CC(=O)c1cccc(NC(=O)C2CCCN2S(=O)(=O)c2cccc3nsnc23)c1 (stereo unspecified) | 101% (active)
38 | CCn1c(SCC(=O)c2ccc3ccccc3c2)nnc1-c1cccs1 | 81.2% (active)
39 | Cc1cccc(NS(=O)(=O)c2cccc(C(=O)NNC(=O)c3ccccc3O)c2)c1 | 30.5%
40 | COc1ccc2oc(=O)c(C(=O)NCc3ccccn3)cc2c1 | 35.8%
41 | COc1cccc(/C=N/NC(=O)c2[nH]nc3c2CCc2ccccc2-3)c1O | 55% (active)
42 | O=C(NC(Cc1c[nH]c2ccccc12)C(=O)N/N=C/c1ccc(Br)cc1)c1cccs1 (stereo unspecified) | 81.2% (active)
43 | O=C(Nc1ccc2sc3ccccc3c(=O)c2c1)c1ccccc1Cl | 95.8% (active)
44 | CCC(=O)N(C)C(c1ccccc1Cl)c1nnnn1-c1c(C)cccc1C (stereo unspecified) | 64% (active)

Row | Compound | inhibition
45 | COCCNC(=O)Nc1ccc2nc(-c3ccco3)c(-c3ccco3)nc2c1 | 32.4%
46 | C[n+]1ccccc1C1CCCC/C1=N\Nc1ccc([N+](=O)[O-])cc1[N+](=O)[O-] (stereo unspecified) | 35.2%
47 | COC(=O)CNC(=O)c1ccc2c(c1)S(=O)(=O)c1ccccc1C2=O | 63% (active)
48 | O=C(N/N=C/c1c(Cl)[nH]c2ccccc12)c1sc2ccccc2c1Cl | 92.5% (active)
49 | Cn1cnnc1Sc1ccc(S(C)(=O)=O)cc1[N+](=O)[O-] | 42.5%
50 | NS(=O)(=O)c1ccc(CCNC(=O)c2ccc([N+](=O)[O-])cc2[N+](=O)[O-])cc1 | 84.6% (active)
51 | COc1cccc(/C=C/c2ccc3ccccc3n2)c1OC(C)=O | 37.3%
52 | Cc1cc(C(=O)NC2CCCc3c2cnn3-c2cccc(C)c2C)c(C)o1 (stereo unspecified) | 63.8% (active)
53 | O=C(/C=C/c1ccco1)Nc1cccc(-c2nc3ccccc3[nH]2)c1 | 59% (active)
54 | CCOc1cc(/C=C(\C#N)c2nc(-c3cccs3)c(NC(C)=O)s2)ccc1O | 73.3% (active)
55 | Cc1ccc(Nc2nc(CSc3nnnn3-c3ccccc3)cc(=O)[nH]2)cc1 | 22.3%
56 | O=C(Nc1nnc(C2=COCCO2)o1)c1ccc([N+](=O)[O-])s1 | 49.7%
57 | S=c1[nH]nc(-c2cc(-c3ccccc3)n[nH]2)n1/N=C/c1c2ccccc2cc2ccccc12 | 60% (active)
58 | Cc1cc(=O)oc(C)c1C(=O)NCCN(C)Cc1ccccc1 | 12.3%
59 | CC(=O)N/N=C/c1cc2c(cc1[N+](=O)[O-])OCO2 | 34.2%
60 | CN1CCN(/N=C/c2ccc(-c3ccc([N+](=O)[O-])cc3)o2)CC1 | 26.4%
61 | COc1cc(C(=S)N2CCOCC2)cc(OC)c1OC(=O)c1ccc([N+](=O)[O-])cc1[N+](=O)[O-] | 88.1% (active)
62 | C/C(N)=C(/C#N)C(=O)COC(=O)c1cc(-c2ccc(C)cc2)nc2ccccc12 | 27.5%
63 | Cc1c(/C=N\NC(=O)c2cc3ccccc3o2)c2ccccc2n1C | 83.1% (active)
64 | CCn1c(C)nc2c1C(=O)c1ccccc1C2=O | 69.9% (active)
65 | O=C(N/N=C/c1sc(N2CCCCC2)nc1-c1cccs1)c1cccnc1 | 89.2% (active)
66 | COc1cccc(C(=O)NC(=O)Nc2nc(C)cc(C(F)(F)F)n2)c1 | 57.7% (active)

Row | Compound | inhibition
67 | Cc1cc(C)cc(NC(=O)C2CCCN2S(=O)(=O)c2cccc3cccnc23)c1 (stereo unspecified) | 88.2% (active)
68 | CCn1c(=N)c(C(=O)NCCCOC)cc2c(=O)n3cccc(C)c3nc21 | 47.5%
69 | Nc1ccc2nc3c(=O)[nH]c(=S)[nH]c3nc2c1 | 47.3%
70 | O=C(CN1C(=O)c2cccc3cccc(c23)C1=O)N1CCCCC1 | 33.8%
71 | COc1ccccc1N1CC(C(=O)Nc2ccc(S(=O)(=O)N3CCOCC3)cc2)CC1=O (stereo unspecified) | 16.2%
72 | CCn1c(O)c(N=NC2=NC(=O)CS2)c2cc(C)ccc21 | 28.9%
73 | Cn1c(N)c(C(=O)COC(=O)c2ccc3ccccc3c2)c(=O)n(C)c1=O | 63.3% (active)
74 | COc1ccc(CCn2c(NCCCN3CCOCC3)nc3c2c(=O)[nH]c(=O)n3C)cc1 | 15.3%
75 | CCOc1ccc(/C=C/C(=O)OCC(=O)c2ccccc2OC)cc1OC | 58.8% (active)
76 | O=C(O)CCC(=O)Nc1nc2ccc([N+](=O)[O-])cc2s1 | 50.8%
77 | N#CC(=C1SC=CS1)c1nc(-c2ccccc2)cs1 | 92.5% (active)
78 | O=C(Nc1ccccc1Cl)/C(Cl)=C(\Cl)S(=O)c1ccccc1 (stereo unspecified) | 89.9% (active)
79 | Nc1nc(COC(=O)CCC(=O)c2ccc(Cl)cc2)nc(Nc2ccccc2)n1 | 38.7%
80 | COCCCNC(=S)NC(=O)c1ccc([N+](=O)[O-])cc1 | 50.2%
81 | CCOc1ccc(CCNC(=O)C(CC)n2nc(C)n3c(cc4sccc43)c2=O)cc1OCC (stereo unspecified) | 81.6% (active)
82 | Nc1nc(-c2sc3nc4c(cc3c2N)CCCC4)nc(N2CCOCC2)n1 | 94.8% (active)
83 | O=C(Nc1nnc(-c2ccccc2)o1)c1cc(-c2cccs2)nc2ccccc12 | 75.6% (active)
84 | COc1cc2ccccc2cc1C(=O)Nc1ccc(N2CCOCC2)cc1 | 56.8% (active)
85 | CC(C)CC[n+]1ccn(C2=C([O-])c3ccccc3C(=O)/C2=N\S(=O)(=O)c2ccccc2)c1 | 51.6%
86 | Cc1cc(-c2ccc(C)c(S(=O)(=O)NC(C)Cc3ccco3)c2)on1 (stereo unspecified) | 30.2%
